A selection: hits, their analogues and other compounds. The true share with any hit is near 1.1%.
Ec RNAP inh = inhibitors of Escherichia coli RNA polymerase | P0A8V2 | E. coli RNA polymerase, fluorescence transcription assay | inhibition, %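 (tested at 10 µM)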 | 0.2% of 62,000 active | AID 559; in the data active means inhibition above about 20%;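 further: 0% = enzyme without compound and 100% = no enzyme blank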
Her2 expr inh = lowers expression of human Her2 kinase; P04626; SKBR-3 HER2 protein level, AlphaScreen, 18-24 h; stronger effect = lower value; 0.69% of 65,000 active; HER2 level % of control, % at 10 µM;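 active means HER2 level under 5% of the carrier-only control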;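 further: 100% = DMSO carrier and 0% = 500 nM PU-H71 HSP90 inhibitor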
HePTP inh = blocks human HePTP tyrosine phosphatase. recombinant HePTP phosphatase activity, OD absorbance. 0.64% of 110,000 active. P35236. inhibition, % at 20 µM. AID 521; in the data active means inhibition above about 50%;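 further: plate controls were vehicle for no effect and reference inhibitor for full effect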
MT1-MMP txn act = activates MT1-MMP transcription | HT1080 MT1-MMP promoter luciferase reporter, luminescence, overnight; stronger effect = higher value | activation factor at 10 µM | 0.16% of 86,000 active;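 active means activation factor of at least 2 for MT1-MMP transcription at 10 µM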
Hsp90 block = displaces geldanamycin probe from tumor Hsp90; AID 429; P07900; 0.35% of 64,000 active; NCI-N417 lysate Hsp90, Cy3B-geldanamycin FP displacement; inhibition, % at 30 µM;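 active means inhibition above 50%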;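 further: 0% = tracer plus lysate wells and 100% = tracer alone without lysate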
TNAP act mid DEA = activators of human TNAP at intermediate phosphate acceptor; 64,000 tested, under 10 active; purified TNAP, CDP-star luminescence, 100 mM DEA, 30 min; stronger effect = higher value; scale: 0 levamisole-inhibited, 1 vehicle-only enzyme; activation factor at 20 µM; P05186;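 active means activation factor of at least 2 at 20 µM, relative to controls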
Target sequence (P05186 whole entry, looked up): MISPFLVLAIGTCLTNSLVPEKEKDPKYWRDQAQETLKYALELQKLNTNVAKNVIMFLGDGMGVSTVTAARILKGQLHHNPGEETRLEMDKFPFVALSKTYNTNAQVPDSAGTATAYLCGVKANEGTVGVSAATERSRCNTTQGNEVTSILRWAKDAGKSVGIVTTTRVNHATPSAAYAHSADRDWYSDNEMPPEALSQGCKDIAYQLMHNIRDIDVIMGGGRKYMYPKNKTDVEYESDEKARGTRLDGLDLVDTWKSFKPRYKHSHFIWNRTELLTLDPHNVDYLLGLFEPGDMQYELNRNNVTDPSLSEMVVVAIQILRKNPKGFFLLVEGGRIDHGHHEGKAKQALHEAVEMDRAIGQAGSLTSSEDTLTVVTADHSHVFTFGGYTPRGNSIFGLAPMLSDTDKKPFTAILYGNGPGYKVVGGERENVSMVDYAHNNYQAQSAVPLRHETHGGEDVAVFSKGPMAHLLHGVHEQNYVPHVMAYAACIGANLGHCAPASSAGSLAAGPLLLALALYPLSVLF
The depositor's hits bear a star; . = no result shown.

SMILES	Ec RNAP inh	Her2 expr inh	HePTP inh	MT1-MMP txn act	Hsp90 block	TNAP act mid DEA
Cc1cc(C)c2oc(-c3cccc(NC(=O)c4ccccc4C)c3)nc2c1	.	.	-8	.	.	.
CCOC(=O)CS(=O)(=O)c1nc(-c2ccc(F)cc2)cc(C(F)(F)F)n1	9	-18*	7	0.5	3	0.9
CC(C)C[C@H](N)c1nnc(S(=O)(=O)Cc2cccc(F)c2)o1	.	74	-8	1.1	0	0.9
O=[N+]([O-])c1cc(Cl)ccc1N1CCN(CCO)CC1	.	.	-6	.	.	.
Cc1ccccc1-c1nc2ccccc2[nH]1	.	.	.	2*	.	.
CCOc1cc(/C=C2/C(=O)NN(c3ccc(I)cc3)C2=O)ccc1O	.	.	90*	.	.	.
Cc1cccc(C(=O)NN2CCN(C)CC2)c1	.	.	3	.	.	.
COc1ccc(NC(=O)c2ccc(Nc3nnc(C)c4ccccc34)cc2)cc1	.	.	60*	.	.	.
CC(=O)/C(C#N)=C1\NC(=O)C(Cc2ccccc2Cl)S1 (stereo unspecified)	32*	84	2	1.4	-4	0.9
COC(=O)C1=C(C)NC(=O)N(C(C)=O)C1c1cccc([N+](=O)[O-])c1 (stereo unspecified)	.	.	3	.	.	.
O=C(Cc1ccccc1)N1N=C(c2cccnc2)CC1(O)C(F)(F)F (stereo unspecified)	.	.	7	.	.	.
Cn1c(SCC(=O)c2ccc(F)cc2)nnc1-c1cnccn1	-6	101	4	2.8*	-12	1
O=C(O)c1ccccc1/C=C1/SC(=S)N(c2cccc(Cl)c2)C1=O	.	.	6	.	.	.
COc1ccc(C2=NO[C@@H]3C(=O)N(c4ccc5c(c4)OCCO5)C(=O)[C@H]23)cc1OC	-16	93	8	1.2	68*	1
Cc1cccc(N2C(=O)NC(=O)/C(=C/c3ccc(Br)o3)C2=O)c1	.	.	75*	.	.	.
Cc1c(OCC(=O)C(C)(C)C)ccc2c1oc(=O)c1ccccc12	.	.	-6	.	.	.
CCn1c(C)nc2cc(C(=O)OC(C(F)(F)C(F)F)C(F)(F)C(F)F)ccc21	9	153	2	2.2*	-1	0.9
O=C(O)CCCCCCCCCCN1C(=O)/C(=C/c2cccc(Br)c2)SC1=S	.	.	102*	.	.	.
Cc1cc(NC(=O)CCCS(=O)(=O)c2nc(-c3cccs3)cc(C(F)(F)F)n2)no1	4	-16*	4	1.3	1	0.9
COc1ccc(C)cc1NC(=O)c1cc(Cl)ccc1OC	.	.	-2	.	.	.
O=C(NCCc1ccccc1)C(=O)Nc1cccc(Cl)c1Cl	.	.	6	.	.	.
CCCCn1c(SCC(=O)c2ccc(OC)cc2OC)nc2cc(S(N)(=O)=O)ccc21	1	97	12	1.1	-1	0.9
CCn1c(=O)c(C(=O)Nn2c(C)nc3ccccc3c2=O)c(O)c2ccccc21	1	53	3	0.9	-2	0.9
O=C(CSCC(=O)Nc1ccccc1-c1ccccc1)Nc1ccccc1	.	.	13	.	.	.
O=C1CC(Sc2nnc(-c3ccccc3)o2)C(=O)N1c1ccccc1 (stereo unspecified)	11	8	8	1.2	-1	0.8
SMILES	Ec RNAP inh	Her2 expr inh	HePTP inh	MT1-MMP txn act	Hsp90 block	TNAP act mid DEA
N#Cc1c(N2CCCC2)nc(N)c2c(N)nc(N3CCCC3)cc12	10	121	.	1.2	77*	0.9
COc1ccc(S(=O)(=O)Nc2cccc(C)c2)cc1OC	.	.	2	.	.	.
O=C(CCCCCn1c(=S)[nH]c2cc3c(cc2c1=O)OCO3)N1CCN(C2CCCCC2)CC1	1	-16*	-1	1.2	-3	1
CCN(CC(=O)NC1CCCCCC1)S(=O)(=O)c1ccccc1	-2	-28*	-10	1.2	-5	1
CN(C)CC(C(=O)c1ccccc1)c1ccccc1 (stereo unspecified)	5	-55*	8	0.3	0	0.9
COC(=O)c1[nH]c2ccc(C)cc2c1NC(=O)CCN1CCN(C2CCCCC2)CC1	4	91	3	1.2	-7	1
O=C1NN(c2ccccc2)C(=O)/C1=C/c1ccc(-c2ccccc2)o1	.	.	4	.	.	.
c1ccc(-c2noc(-c3cccc4ccccc34)n2)cc1	5	77	-11	2*	-4	1
O=C(NCCCn1ccnc1)c1noc2c1CCc1ccccc1-2	8	109	9	1.3	63*	0.8
Cc1cccc(-c2cc(C(=O)O)c3ccccc3n2)c1	.	.	0	.	.	.
COc1ccccc1OCC(=O)Nc1ccc(S(=O)(=O)Nc2nc(C)cc(C)n2)cc1	21*	125	6	1	-2	0.8
Cc1c(NC(=O)c2cccc(F)c2)c(=O)n(-c2ccccc2)n1C	6	-26*	8	1.2	-2	0.9
O=c1oc2ccccc2cc1-c1nn(-c2ccccc2)cc1/C=N/O	.	.	13	.	.	.
Cn1cc(/C=C/c2nc3ccccc3c(=O)n2Cc2ccccc2)c2ccccc21	.	.	104*	.	.	.
Cc1cccc(N(CC(=O)NCc2ccc3c(c2)OCO3)C(=O)CCC(=O)Nc2ccccn2)c1C	-7	129	-5	1.1	1	1.1
CC1(C)CC(=O)C2=C(C1)OC1=C(C(=O)CC(C)(C)C1)C2c1ccccc1	.	.	.	1.1	.	.
CCOc1ccc(N2C(=O)CC(NCc3ccc(S(N)(=O)=O)cc3)C2=O)cc1 (stereo unspecified)	.	.	-5	.	.	.
O=c1oc2c3c4c(cc2s1)CCCN4CCC3	3	.	9	1.1	69*	0.8
CCN(CC(=O)NC1CCCC1)S(=O)(=O)c1ccc(C)cc1	12	75	5	1.2	-2	1
C/C(=N\NC(=O)c1ccncc1)c1ccco1	.	.	7	.	.	.
COC(=O)C1=C(C)NC(=O)/C1=C\c1ccc(Br)cc1	.	.	67*	.	.	.
Oc1ccc(C=Nc2cccc3ncccc23)c(O)c1	9	104	3	1	9	0.8
Cc1ccc(-n2c(C)nc3oc4ccccc4c(=O)c3c2=O)cc1	.	72	43	2.2*	1	0.9
COC(=O)c1sccc1NC(=O)c1ccc(Cl)s1	3	4.0*	12	1.3	-1	0.9
O=C(NCC1CCCO1)c1cc(-c2ccco2)nc2ccccc12 (stereo unspecified)	2	64	20	1.1	-2	1
SMILES	Ec RNAP inh	Her2 expr inh	HePTP inh	MT1-MMP txn act	Hsp90 block	TNAP act mid DEA
O=C(O)COc1ccccc1/C=N/NC(=O)COc1c(Br)cc(Br)cc1Br	.	.	66*	.	.	.
COc1c(C)cccc1C(=O)Nc1ccc(N2CCOCC2)c(Cl)c1	.	.	.	2.2*	.	.
Cc1ccc(-n2nc(C)c3c2OC(N)=C(C#N)C3c2ccc(F)cc2)cc1 (stereo unspecified)	12	-28*	2	1.1	0	0.8
O=C(CCC1CCCCC1)Nc1ccc([N+](=O)[O-])cn1	.	.	-14	.	.	.
Cc1ccc(-c2cc(-c3cccc(F)c3)n[nH]2)c(O)c1	9	72	-1	1.8	3	1
O=C(Nc1ccc(N2CCOCC2)c(Cl)c1)c1cccnc1Cl	.	.	.	1.4	.	.
Cc1nn(C)c(C)c1/C=C/C(=O)c1cccs1	.	.	.	1.8	.	.
CCc1cccc(NC(=O)c2cnccn2)c1	.	.	-10	.	.	.
COC(=O)c1ccc(C(=O)Nc2cc(Cl)ccc2Cl)cc1NC(=O)C(C)Oc1ccccc1 (stereo unspecified)	.	.	66*	.	.	.
COc1cc(C2NC(=S)NC(C)=C2C(=O)Nc2cccc(C)c2)cc(OC)c1OC (stereo unspecified)	.	.	-11	.	.	.
CC(C)c1ccccc1NC(=O)c1sc2ccccc2c1Cl	.	.	0	.	.	.
CCOC(=O)CS(=O)(=O)c1nc(-c2ccccc2)cc(C(F)(F)F)n1	-6	-27*	4	0.9	-1	0.8
CCn1c(=O)c(C(=O)Nc2nc3ccccc3[nH]2)c(O)c2ccccc21	-4	0.9*	13	.	3	0.9
